gsp ag: activates gsp, the McCune-Albright syndrome mutation | gsp mutant cells, cAMP HTRF, 30 min | Potency, µM (highest dose often 76.9 µM), hits mostly activators | actives 0.13% (n = 340,000); active means well fitted activation curve with a large enough effect; inconclusive means small, poorly fitted or top-dose-only effect, or another doubt; inactive means no such curve, though single readings can be large or run the other way; cell line not stated here;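 further: phosphodiesterase inhibitor Ro 20-1724 added with compounds to block cAMP breakdown; nearly all actives have a fitted effect of over 60% in size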
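Cells stably selected in G418 were plated at 2000/well, grown 16-24 hr, then given compounds in DMSO with the PDE inhibitor […] (300 uM solution added) for 30 min at 37C; cAMP was read by HTRF.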
RXFP1 antag: antagonists of human relaxin receptor RXFP1 | Q9HBX9 | HEK293-RXFP1, relaxin-stimulated cAMP HTRF, 30 min; hits give low values | activity change, negative = inhibition, % at 57.5 µM | actives 0.59% (n = 350,000) | AID 1259400;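 active means activity change of -60% or lower, but not beyond a set lower limit; inconclusive means change between -60% and -40%, or beyond the set limit; inactive means change above -40%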
Target sequence (Q9HBX9 whole entry, looked up): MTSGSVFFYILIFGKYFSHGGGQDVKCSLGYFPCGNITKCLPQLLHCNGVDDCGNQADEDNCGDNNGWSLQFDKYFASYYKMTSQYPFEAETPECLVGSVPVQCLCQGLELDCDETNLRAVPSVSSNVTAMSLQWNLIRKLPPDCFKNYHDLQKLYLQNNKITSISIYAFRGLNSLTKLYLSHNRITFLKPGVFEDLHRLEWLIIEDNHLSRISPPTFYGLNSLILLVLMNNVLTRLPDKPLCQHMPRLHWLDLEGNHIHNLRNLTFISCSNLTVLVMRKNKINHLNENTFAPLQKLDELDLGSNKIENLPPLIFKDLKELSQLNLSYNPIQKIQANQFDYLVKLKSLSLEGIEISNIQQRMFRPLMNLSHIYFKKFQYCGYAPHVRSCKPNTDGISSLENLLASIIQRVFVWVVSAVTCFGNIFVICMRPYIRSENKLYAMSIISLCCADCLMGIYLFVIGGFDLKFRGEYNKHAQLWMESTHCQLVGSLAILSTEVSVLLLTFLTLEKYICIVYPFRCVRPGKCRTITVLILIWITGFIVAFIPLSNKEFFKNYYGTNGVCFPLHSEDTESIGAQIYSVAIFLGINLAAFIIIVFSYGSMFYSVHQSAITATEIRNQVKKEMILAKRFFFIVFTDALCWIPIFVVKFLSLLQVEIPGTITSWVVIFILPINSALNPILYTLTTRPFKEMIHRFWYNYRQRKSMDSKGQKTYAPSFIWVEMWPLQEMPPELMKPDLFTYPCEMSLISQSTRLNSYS
gsp antagonist: antagonists of gsp mutant (McCune-Albright syndrome) | actives 0.4% (n = 340,000) | AID 624288 | Potency, µM (series often up to 76.9 µM), usual class: inhibitors | gsp-mutant cells, cAMP HTRF, 30 min; calls by dose curve; cell line not stated here;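 further: intracellular cAMP measured with PDE inhibitor Ro 20-1724 present during compound exposure; nearly all actives have a fitted effect of over 65% in size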
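Cells, 2000/well, grown 16–24 h in DMEM 10% FBS with 0.5 mg/ml G418, then compounds plus […] (300 uM addition stock), 30 min at 37C. cAMP read by HTRF (cAMP-d2 and anti-cAMP antibody-K in lysis buffer) after 30 min RT.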
RXFP1 agonist: RXFP1 (human) receptor agonism; Q9HBX9; HEK293T-RXFP1 cAMP TR-FRET, 30 min; response scale: percent of porcine relaxin response, buffer zero; Potency, µM (series often up to 57.5 µM), usual class: activators; actives 0.3% (n = 370,000); AID 2676; active means well fitted activation curve with a large enough effect; inconclusive means small, poorly fitted or top-dose-only effect; further: nearly all actives have a fitted effect of over 60% in size
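HEK293 cells stably expressing RXFP1, treated 30 min at 37C with compounds plus PDE4 inhibitor Ro 20174; cAMP measured by HTRF TR-FRET. Normalized to buffer and 29 nM porcine relaxin; EC50 by Hill fit.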
ClpP mod: qHTS Assay for Activators of ClpP. ATP-dependent Clp protease proteolytic subunit (Bacillus subtilis (strain 168)), P80244. purified B. subtilis ClpP, FRET peptide cleavage, 20 min. Potency, µM (doses to about 57.5 µM). actives 1.9% (n = 340,000). AID 651965, 2013; active means well fitted falling curve with a large enough effect; inconclusive means small, poorly fitted or top-dose-only effect; inactive means no such curve, though single readings can be large or run the other way; further: the source files actives as falling curves though it sought activators and does not explain the sign; nearly all actives have a fitted effect of over 65% in size
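FRET quenching reversal measured ClpP activation: 10 microg/mL B. subtilis ClpP at pH 8 with the FRET-FV decapeptide, read at 430 nm after 320 nm excitation. The 20-min minus 0-min signal was scaled between DMSO/no-enzyme wells and ADEP (5.8 microM final).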
pAkt inh: Akt phosphorylation inhibition; Neuro2A IGF-stimulated pAkt S473 HTRF, 20 min; hits give low values; activity change, % for hits at 50 µM; actives 0.32% (n = 360,000); in the data active means activity change below about -80%; inconclusive means mostly about -51% to -80%
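Single-point screen (50 µM final compound) in Neuro2A cells stimulated 20 min with 6 nM IGF at 37 deg C. After lysis, Ser473-phosphorylated Akt read by HTRF (ex 330 nm, em 615/665 nm) as the 665/615 ratio.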
Numbers stand for hits; . = inactive; ? = inconclusive; / = not tested or not shown; [ ] = dose if it differs, or a comment. The list is not random: actives were taken first. Their share in the collection is about 2.7%.

SMILES	gsp ag	RXFP1 antag	gsp antagonist	RXFP1 agonist	ClpP mod	pAkt inh
O=C(CSc1ccccc1)N1CCN(c2ccccn2)CC1	.[15.4 µM]	.	.	.	/	.
O=C1c2ccccc2NC(c2cccc(F)c2)N1Cc1ccco1 (configuration not stated)	.	.	.	.	18µM	.
C[C@H](CO)N1C[C@H](C)[C@@H](CN(C)Cc2ccccn2)Oc2ncc(Br)cc2C1=O	.	.	/	/	.	.
Cc1ccc(-c2cn(-c3ccccc3)c(=S)[nH]2)cc1C	.[15.4 µM]	-77	.	.	/	.
N#Cc1c(N2CCSCC2)nsc1-c1ccccc1Cl	16µM	.	.	?	.	.
Cc1ccc(C(=O)NCc2ccccc2)cc1NC(=O)c1nsc2ccccc12	/	.	/	.	.	/
N#Cc1c(N)nc2c(c1-c1ccco1)CCCCC2	.	.	.	/	.	/
CCOc1ccc(CCNC(=O)c2[nH]c3cc(OC)ccc3c2Sc2ccccc2)cc1OCC	/	.	/	.	22µM	/
Cc1cc(C)c(C#N)c(N2CCCC2)n1	.	.	.	.	3.5µM	/
C=C(Cl)COc1ccc2c(C)cc(=O)oc2c1	.	.	.	.	10µM	.
O=C(c1ccc(Br)o1)N1CCN(c2ccc(F)cc2)CC1	.	.	.	.	.	.
CCOC(=O)c1cc2cc(OC)ccc2nc1C	.	.	.	.	32µM	.
Cc1ccc(S(=O)(=O)c2cn(C)c3cc(N4CCCC(C)C4)c(F)cc3c2=O)c(C)c1 (configuration not stated)	/	.	/	.	20µM	/
COc1ccc(CNC(=O)C(C#N)c2nc3ccccc3nc2N2CCN(C)CC2)cc1 (configuration not stated)	.	.	.	.	.	.
COc1cc2c(C(=O)O)c(C)n(CC(C)C)c2c2ccccc12	.	.	.	.	35µM	.
O=C(O)c1[nH]c2ccccc2c1NS(=O)(=O)Cc1ccccc1	.	.	.	.	28µM	.
COCCCN1C(=O)C(O)=C(C(=O)c2ccco2)C1c1ccccc1 (configuration not stated)	?	.	.	?	.	-108.4%
Cc1cc(C)c2cc(C#N)c(NCCOC(=O)c3ccccc3C)nc2c1	.	.	.	.	28µM	.
O=C(CSc1nnc2c(Cl)cc(Cl)cn12)NC1CCS(=O)(=O)C1 (configuration not stated)	10µM	.	.	.	.	.
Cc1cc2oc(C(=O)NCc3ccc(S(N)(=O)=O)cc3)c(C)c2cc1C	?	.	.	?	?	.
COc1ccccc1C(=O)NCCSc1c(C)[nH]c2ccccc12	/	?	/	.	.	/
CC1CCc2nn(CC(=O)Nc3ccccc3Cl)cc2C1 (configuration not stated)	/	.	/	.	.	/
Cc1nnsc1C(=O)Oc1ccc(Cl)cc1	/	.	/	.	.	/
CCOC(=O)Cc1c(C)nc2cc(-c3ccc(C(C)(C)C)cc3)[nH]n2c1=O	.	.	.	.	32µM	.
CC(=O)Oc1c(/C=C(\C#N)C(N)=O)[nH]c2ccccc12	.	.	?	.	25.1µM	.
SMILES	gsp ag	RXFP1 antag	gsp antagonist	RXFP1 agonist	ClpP mod	pAkt inh
COc1cc2c(cc1NC(=O)COC(=O)[C@@H](NC(=O)c1ccccc1F)C(C)C)oc1ccccc12	.	.	.	.	5.6µM	.
Cc1cc(C)c(C#N)c(N2CCN(c3ccc(F)cc3)CC2)n1	.	.	.	.	/	.
O=C(C1=C(O)C(=O)N(CCc2ccccc2)C1c1cccnc1)c1ccco1 (configuration not stated)	?	.	.	?	.	.
Cc1cccc(NC(=O)Cn2c(=O)n(CCC(=O)N3CCc4ccccc4C3)c(=O)c3ccccc32)c1	/	/	/	.	.	/
CCCCOC(=O)c1ccc(NC(=O)c2c(OC)cccc2OC)cc1	11µM	.	.	.	.	.
COc1ccc(-c2sc3ccccc3c2/C=C/c2ccc(OC)c(OC)c2)cc1	?	/	.	/	.	.
CCC(C)N(C(=O)COc1ccccc1C(=O)NCc1ccccc1)C1CCS(=O)(=O)C1 (configuration not stated)	.	.	.	.	.	.
Cc1cccc(OCC(=O)Nc2cccc(C(=O)OCc3cc(=O)n4c(C)csc4n3)c2)c1	/	.	/	.	.	/
COc1ccc(C(=O)NNC(=O)OC(C)(C)C)cc1	.	.	.	.	.	.
CCN1CCN(Cc2c(O)ccc3c(=O)c(Oc4ccccc4Cl)c(C(F)(F)F)oc23)CC1	/	/	/	31.6µM	.	/
CCOC(=O)CSc1nc(C(C)C)nc2sc(C)c(C)c12	.[15.4 µM]	-60.5	.	.	/	.
COc1ccc(C)cc1NC(=O)CSc1nnc(CC(=O)Nc2cccc(C(F)(F)F)c2)n1C	.	.	.	.	.	.
COc1ccc(COc2ccccc2C(=O)NCc2ccccc2)cc1F	.	.	28.2µM	.	.	.
COc1ccc(CC(=O)NCc2ccc3c(c2)CCN3C(=O)c2ccc(Cl)cc2)cc1OC	/	.	/	.	.	/
CCOc1cc(/C=N\NC(=O)OC)ccc1OC(=O)c1ccco1	.	-64	.	.	/	.
Cc1cc(NCCCO)n2c(nc3ccccc32)c1C#N	?	.	.	.	/	.
Cc1ccc(N(C(=O)Cn2nnc3ccccc32)C(C(=O)NCc2ccco2)c2cccnc2)cc1 (configuration not stated)	.	.	.	.	.	.
Cc1oc(C(=O)O)cc1COc1ccc2c(C)cc(=O)oc2c1	.	.	.	.	?	.
FC(F)(F)c1cc(-c2ccco2)nc2ncnn12	.	.	.	.	28µM	.
O=C(c1ccc(Cl)cc1)C1CCN(C(=S)Nc2ccccc2)CC1	.	.	.	/	.	.
COc1ccc(NC(=O)COc2coc(CN3CCN(c4ccccc4)CC3)cc2=O)cc1	.	.	.	.	28.2µM	.
O=C(O)c1ccccc1NS(=O)(=O)c1cccc(-n2sc3ccccc3c2=O)c1	.	-115	?	.	/	.
CC(=O)Oc1ccccc1C(=O)C=Cc1cccc([N+](=O)[O-])c1	.	-83.8	.	/	.	.
O=C(C[n+]1c(Cl)ccc2ccccc21)c1ccc2ccccc2c1	/	/	/	/	.	/
Cc1oc(-c2ccc(F)cc2)cc1-c1nn2c(-c3ccoc3C)nnc2s1	.	.	.	.	.	-109%
CCc1ccc(CN2CCC(n3nccc3NC(=O)C3CCCC3)CC2)cc1	.	.	.	.	28µM	.
CCN(C(=O)COC(=O)c1ccc(OCc2c(C)noc2C)cc1)c1ccccc1	.	.	.	.	25µM	.

Compound activity as filed in PubChem.
